Test results: PubChem BioAssay AID1159580 (chemical genetic matrix, 2015)
Where “and” joins values, the source holds several entries; their conditions need not be identical. Equal values may be shown once. The campaign covered roughly 5,500 compounds. About 2,000 (36%) were called active. Another 18% or so got no clear call; they are omitted. No stated cut-off is given here; in the data, active means normalized growth mostly below about 0.91 (no sharp cut-off); inconclusive means no clear call, values can overlap the other calls; inactive means mostly above about 0.92. The list shows a part of the results.

Experiment: chemical genetic growth profiling, strain panel (AID 1159580);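 further: tested at 20 µM; growth read once vehicle control cultures reached saturation at 30 °C; 1 = growth at the plate median or of vehicle wells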
Conditions: S. cerevisiae deletion strains, growth OD

Measured: normalized growth

COc1ccc2c(c1)OC/C(=C\c1ccc(OC)c(O)c1)C2=O
active: locus YAL013W, strain DEP1, stronger effect = lower value 0.72 | locus YAL026C, strain drs2, stronger effect = lower value 0.865 | locus YBL061C, strain skt5, stronger effect = lower value 0.905 | locus YBR009C, strain hhf1, stronger effect = lower value 0.781 | locus YBR021W, strain FUR4, stronger effect = lower value 0.796 | locus YBR023C, strain chs3, stronger effect = lower value 0.88 | locus YBR231C, strain swc5, stronger effect = lower value 0.8 | locus YBR279W, strain paf1, stronger effect = lower value 0.912 | locus YCL011C, strain gbp2, stronger effect = lower value 0.857 | locus YCL016C, strain dcc1, stronger effect = lower value 0.881 | locus YCL029C, strain bik1, stronger effect = lower value 0.772 | locus YCL069W, strain vba3, stronger effect = lower value 0.878 | locus YDL035C, strain GPR1, stronger effect = lower value 0.818 | locus YDL074C, strain BRE1, stronger effect = lower value 0.534 | locus YDL101C, strain DUN1, stronger effect = lower value 0.665 | locus YDL192W, strain arf1, stronger effect = lower value 0.748 | locus YDR101C, strain arx1, stronger effect = lower value 0.855 | locus YDR137W, strain rgp1, stronger effect = lower value 0.705 | locus YDR150W, strain NUM1, stronger effect = lower value 0.894 | locus YDR159W, strain sac3, stronger effect = lower value 0.8 | locus YDR162C, strain NBP2, stronger effect = lower value 0.475 | locus YDR297W, strain sur2, stronger effect = lower value 0.864 | locus YDR318W, strain mcm21, stronger effect = lower value 0.574 | locus YDR334W, strain swr1, stronger effect = lower value 0.894 | locus YDR388W, stronger effect = lower value 0.913 | locus YDR392W, strain spt3, stronger effect = lower value 0.206 | locus YDR502C, strain sam2, stronger effect = lower value 0.69 | locus YEL003W, strain gim4, stronger effect = lower value 0.806 | locus YEL061C, strain CIN8, stronger effect = lower value 0.623 | locus YER015W, strain faa2, stronger effect = lower value 0.874 | locus YER110C, stronger effect = lower value 0.79 | locus YER155C, strain BEM2 (second series), stronger effect = lower value 0.448 | locus YER155C, strain BEM2, stronger effect = lower value 0.301 | locus YER167W, strain BCK2, stronger effect = lower value 0.816 | locus YGL078C, strain dbp3, stronger effect = lower value 0.878 | locus YGL086W, strain mad1, stronger effect = lower value 0.517 | locus YGL173C, strain kem1, stronger effect = lower value 0.878 | locus YGL227W, strain vid30, stronger effect = lower value 0.813 | locus YGL240W, strain doc1, stronger effect = lower value 0.795 | locus YGL248W, strain PDE1, stronger effect = lower value 0.603 | locus YGL253W, strain hxk2, stronger effect = lower value 0.8 | locus YGR078C, strain PAC10, stronger effect = lower value 0.487 | locus YGR135W, strain pre9, stronger effect = lower value 0.684 | locus YGR229C, strain SMI1, stronger effect = lower value 0.386 | locus YGR252W, strain gcn5, stronger effect = lower value 0.545 | locus YHR013C, strain ard1, stronger effect = lower value 0.783 | locus YHR027C, strain rpn1, stronger effect = lower value 0.909 | locus YHR079C, strain IRE1 (second series), stronger effect = lower value 0.831 | locus YHR094C, strain hxt1, stronger effect = lower value 0.812 | locus YHR129C, strain ARP1, stronger effect = lower value 0.516 | locus YHR142W, strain chs7, stronger effect = lower value 0.727 | locus YHR200W, strain rpn10, stronger effect = lower value 0.864 | locus YIL066C, strain RNR3, stronger effect = lower value 0.665 | locus YIL073C, strain SPO22, stronger effect = lower value 0.631 | locus YIL125W, strain kgd1, stronger effect = lower value 0.916 | locus YIR030C, strain dcg1, stronger effect = lower value 0.854 | locus YJL095W, strain BCK1 (second series), stronger effect = lower value 0.899 | locus YJL129C, strain trk1, stronger effect = lower value 0.776 | locus YJL164C, strain tpk1, stronger effect = lower value 0.876 | locus YJL166W, strain qcr8, stronger effect = lower value 0.654 | locus YJL187C, strain SWE1 (second series), stronger effect = lower value 0.773 | locus YJR043C, strain POL32, stronger effect = lower value 0.731
0.399 (active) and 0.978 (inactive): locus YHR030C, strain SLT2, stronger effect = lower value
0.262 (active) and 0.961 (inactive): locus YJL095W, strain BCK1, stronger effect = lower value
inactive: locus YAL021C, strain ccr4, stronger effect = lower value 0.985 | locus YAL030W, strain snc1, stronger effect = lower value 0.935 | locus YBR171W, strain sec66, stronger effect = lower value 0.919 | locus YBR229C, strain ROT2, stronger effect = lower value 0.967 | locus YCR088W, strain abp1, stronger effect = lower value 0.954 | locus YDL005C, strain med2, stronger effect = lower value 0.984 | locus YDL040C, strain nat1, stronger effect = lower value 0.953 | locus YDL185W, strain tfp1, stronger effect = lower value 0.909 | locus YDR001C, strain nth1, stronger effect = lower value 0.953 | locus YDR069C, strain doa4, stronger effect = lower value 0.97 | locus YDR195W, strain ref2 1.11 | locus YDR335W, strain msn5, stronger effect = lower value 0.943 | locus YEL037C, strain rad23, stronger effect = lower value 0.954 | locus YEL061C, strain CIN8 (second series), stronger effect = lower value 0.935 | locus YER016W, strain bim1, stronger effect = lower value 0.949 | locus YER111C, strain swi4, stronger effect = lower value 0.964 | locus YFR010W, strain ubp6, stronger effect = lower value 0.944 | locus YGL167C, strain pmr1, stronger effect = lower value 0.947 | locus YHR079C, strain IRE1, stronger effect = lower value 0.968 | locus YJL092W, strain hpr5, stronger effect = lower value 0.94 | locus YJL115W, strain asf1, stronger effect = lower value 0.953 | locus YJL134W, strain LCB3, stronger effect = lower value 0.949 | locus YJL154C, strain vps35, stronger effect = lower value 0.969 | locus YJL168C, strain set2, stronger effect = lower value 0.948
